This is an account of results in PubChem BioAssay (Tox21).

The structures appear in SMILES notation. Several values for one entry are separate records, joined by “and”; a condition that tells them apart may be missing. Equal values may be shown once. Inconclusive results are not listed. Activity calls are given as the source filed them. Unless noted, calls follow the shape of the dose curve; as a rule, active = well fitted curve in the direction sought with a large enough effect in the repeat runs; inconclusive = weak or mixed curves; inactive = no such curve, though single readings can be large; an effect the other way counts as inactive or inconclusive.

Assay [1] can be described thus: qHTS assay to identify small molecule antagonists of the glucocorticoid receptor (GR) signaling pathway - cell viability counter screen (AID 720693). Also: nearly all actives have a fitted effect of over 55% in size. Also: potency is read from the fitted curve at half-maximal effect.
The nature of assay [2]: qHTS assay for identifying genotoxic compounds that show differential cytotoxicity against isogenic chicken DT40 cell lines with known DNA damage response pathways - Rev3 mutant cell line (AID 743014). Also: nearly all actives have a fitted effect of over 55% in size. Also: potency is read from the fitted curve at half-maximal effect.
A short description of assay [3]: qHTS assay for identifying genotoxic compounds that show differential cytotoxicity against isogenic chicken DT40 cell lines with known DNA damage response pathways - Rad54/Ku70 mutant cell line (AID 743015). Also: nearly all actives have a fitted effect of over 60% in size. Also: potency is read from the fitted curve at half-maximal effect.
The nature of assay [4]: qHTS assay to identify small molecule antagonists of the androgen receptor (AR) signaling pathway - cell viability counter screen (AID 743033; also: nearly all actives have a fitted effect of over 45% in size; also: potency is read from the fitted curve at half-maximal effect).
In assay [5] the target is Androgen receptor (Homo sapiens) (UniProt P10275). The assay can be described thus: qHTS assay to identify small molecule antagonists of the androgen receptor (AR) signaling pathway (AID 743035; active = well fitted inhibition curve with a large enough effect in the signal ratio in the repeat runs, not every such curve was filed as active; the % refers to the signal ratio). A digest of the protocol:
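R1881 agonist challenge of a HEK293 UAS-beta-lactamase AR reporter line in the presence of compound (16 h, 37C); signal taken as FRET fluorescence after 2 h with LiveBLAzer B/G substrate at room temperature.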

For assay [6] the target is unchanged. The assay can be described thus: qHTS assay to identify small molecule agonists of the androgen receptor (AR) signaling pathway using the MDA cell line (AID 743040; also: nearly all actives have a fitted effect of over 20% in size). The settings on record: MDA-kb2 AR-luc cells, MMTV luciferase, 16 h; activity change: at 70.3 µM (top of the series), hits give high values. A digest of the protocol:
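Luciferase agonist assay: 16 h compound exposure at 37C without CO2 in MDA-kb2 AR-luc cells, whose MMTV promoter responds to both AR and GR. Luminescence measured after 30 min room-temperature incubation with ONE-Glo.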

The nature of assay [7]: qHTS assay to identify small molecule antagonists of the androgen receptor (AR) signaling pathway using the MDA cell line - cell viability counter screen (AID 743041; also: nearly all actives have a fitted effect of over 45% in size). The method, boiled down:
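Viability read by CellTiter-Fluor fluorescence in the same wells as the antagonist screen, added after 15.5 h of a 16 h, 37C exposure. Human breast carcinoma MDA-kb2 AR-luc cells, compounds co-dosed with agonist R1881.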

Assay [8] addresses Androgen receptor (Homo sapiens) (UniProt P10275). The assay can be described thus: qHTS assay to identify small molecule antagonists of the androgen receptor (AR) signaling pathway using the MDA cell line (AID 743042; also: nearly all actives have a fitted effect of over 55% in size). A digest of the protocol:
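Antagonist mode: compounds plus R1881 agonist added to MDA-kb2 AR-luc cells, incubated 16 h at 37C. Luciferase reporter luminescence quantified, with multiplexed CellTiter-Fluor readout for cell viability.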

The nature of assay [9]: qHTS assay for identifying genotoxic compounds that show differential cytotoxicity against isogenic chicken DT40 cell lines with known DNA damage response pathways - wild type cell line (AID 743012). Also: nearly all actives have a fitted effect of over 60% in size. Also: potency is read from the fitted curve at half-maximal effect. The method, boiled down:
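Endpoint: CellTiter-Glo luminescence, 30 min RT. Cells: wild type DT40, 300/well. Exposure: compounds in DMSO, 40 h, 37 C/5% CO2, after ~0.5 h pre-incubation.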

Assay [10] deals with Androgen receptor (Homo sapiens) (UniProt P10275). The experiment in a line: qHTS assay to identify small molecule agonists of the androgen receptor (AR) signaling pathway (AID 743036; active = well fitted activation curve with a large enough effect in the signal ratio in the repeat runs, with a control signal flat, not every such curve was filed as active; the % refers to the signal ratio; also: potency is read from the fitted curve at half-maximal effect). A digest of the protocol:
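Reporter line: GeneBLAzer AR-UAS-bla-GripTite (HEK293). Steps: plate cells, 4 h rest, add compounds, 16 h at 37C, add LiveBLAzer B/G substrate, 2 h at RT, read fluorescence.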
% is scaled to controls: 0 for no effect and ±100 for the full control effect.

Chain of Androgen receptor (Homo sapiens) (P10275 whole entry, looked up): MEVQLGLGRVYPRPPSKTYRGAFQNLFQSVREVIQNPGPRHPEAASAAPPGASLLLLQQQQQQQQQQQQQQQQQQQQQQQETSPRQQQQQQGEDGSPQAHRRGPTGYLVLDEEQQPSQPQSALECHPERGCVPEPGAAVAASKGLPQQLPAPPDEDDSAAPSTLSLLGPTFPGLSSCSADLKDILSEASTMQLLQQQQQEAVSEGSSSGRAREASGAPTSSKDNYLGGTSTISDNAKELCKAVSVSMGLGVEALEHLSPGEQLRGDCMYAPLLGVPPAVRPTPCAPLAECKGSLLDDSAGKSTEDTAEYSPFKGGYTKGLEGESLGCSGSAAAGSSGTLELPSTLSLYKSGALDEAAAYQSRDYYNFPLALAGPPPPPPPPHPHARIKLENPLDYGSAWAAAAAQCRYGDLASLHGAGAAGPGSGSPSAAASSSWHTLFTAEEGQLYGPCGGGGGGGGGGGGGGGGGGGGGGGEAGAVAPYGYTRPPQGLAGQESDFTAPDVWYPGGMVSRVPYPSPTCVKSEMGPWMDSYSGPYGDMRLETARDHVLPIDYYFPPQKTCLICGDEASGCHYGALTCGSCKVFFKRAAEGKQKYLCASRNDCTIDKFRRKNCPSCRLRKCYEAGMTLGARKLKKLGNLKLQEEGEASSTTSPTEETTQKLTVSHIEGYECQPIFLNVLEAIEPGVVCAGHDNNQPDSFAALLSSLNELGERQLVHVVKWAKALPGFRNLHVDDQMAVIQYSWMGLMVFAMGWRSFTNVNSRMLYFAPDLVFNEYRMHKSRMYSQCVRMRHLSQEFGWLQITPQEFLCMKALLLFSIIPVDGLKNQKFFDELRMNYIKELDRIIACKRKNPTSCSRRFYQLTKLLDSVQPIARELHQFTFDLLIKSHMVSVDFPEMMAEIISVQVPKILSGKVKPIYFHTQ

For `CCOP(=S)(S)OCC`, the Potency entry in assay [1], in [2], in assay [3], in [4], in assay [5] and in assay [6] was “inactive” throughout. Moreover, the Potency result in assay [7] and in assay [8] was “inactive” each time.
For `C[C@H]1[C@@H]2Cc3ccc(O)cc3[C@@]1(C)CCN2C`, the Potency entry in assay [1], in assay [4] and in assay [7] was “inactive” throughout.
Turning to `COc1cc(C[C@@H](C)N)c(OC)cc1Br`, the Potency entry in assay [1], in [4] and in assay [7] was “inactive” throughout. Moreover, the Potency in assay [9] was 70.4 µM (active).
For `CCCN(CCC)C(=O)Cc1c(-c2ccc(Cl)cc2)nc2ccc(Cl)cn12`, the Potency entry in assay [1], in [2], in assay [3], in assay [4] and in [7] was “inactive” throughout.
As to `CC(C)CCCCCCCOC(=O)c1ccccc1C(=O)OCCCCCCCC(C)C`, the Potency entry in [1], in assay [9], in assay [3], in [4] and in [7] was “inactive” in each case.
In the case of `Nc1cccc2ccccc12`, the Potency entry in assay [1], in assay [4] and in assay [7] was “inactive” throughout.
Consider `C[N+](C)(C)CC1CO1` (stereo not given), for which the Potency result in assay [1], in [4], in [5], in assay [10], in assay [6] and in [7] was “inactive” throughout. Also, the Potency entry in assay [8] is “inactive”. Besides, the Potency in [2] is 13.7 µM (active).
As to `CN(C)C(=O)Nc1cccc(OC(=O)NC(C)(C)C)c1`, the Potency entry in assay [1], in [9], in assay [3], in assay [4] and in assay [7] was “inactive” throughout.
For the compound `C=CC(=O)OCC`, the Potency result in assay [9], in assay [2], in [3] and in assay [4] was “inactive” throughout.
For `O=C(O)C(F)(F)C(F)(F)C(F)(F)C(F)(F)C(F)(F)F`, the Potency entry in assay [1], in [9], in [3], in assay [4] and in assay [7] was “inactive” each time.
On to `O=S(=O)(c1ccccc1)c1ccccc1`, for which the Potency result in [1], in assay [2], in [3], in assay [4] and in assay [7] was “inactive” throughout.
`OCC1CO1` (stereo not given): the Potency entry in assay [9], in assay [2], in assay [3], in assay [4] and in assay [7] was “inactive” each time.
As for `Oc1cccc(Cl)c1`, the Potency result in assay [9], in assay [2], in assay [3], in assay [4] and in assay [7] was “inactive” throughout.
With `COC(=O)Cc1ccccc1`, the Potency entry in assay [9], in assay [2], in [3], in assay [4] and in assay [7] was “inactive” each time.
`CN[C@@H](C)[C@H](O)c1ccccc1`: the Potency entry in assay [1], in [9], in assay [3], in assay [4] and in [7] was “inactive” in each case.
Regarding `CC(C)C1(C)N=C(c2ncccc2C(=O)O)NC1=O` (stereo not given), the Potency result in assay [1], in assay [3], in [4] and in assay [7] was “inactive” in each case.
As for `NC(=S)c1c(Cl)cccc1Cl`, the Potency result in assay [1], in [4] and in assay [7] was “inactive” in each case.
As for `C=CCc1ccc(OC(=O)Cc2ccccc2)c(OC)c1`, the Potency result in [1], in assay [4] and in assay [7] was “inactive” throughout.
As to `C=CC(C)(CCC=C(C)C)OC(=O)c1ccccc1N` (stereo not given), the Potency entry in [1], in [4] and in assay [7] was “inactive” in each case.
For the compound `CCSCc1ccccc1OC(=O)NC`, the Potency entry in [1], in [3], in [4] and in assay [7] was “inactive” throughout.
Consider `NCCc1cc(O)c(O)cc1O`, for which the Potency result in assay [1], in assay [4] and in assay [7] was “inactive” throughout. In [9], the Potency is 23.7 µM (active).
For `CCCCCCCCCCCC[N+](C)(C)CCOc1ccccc1`, the Potency in [9] is 1.88 µM (active) and 6.11 µM (active); in assay [2] it was 2.37 µM (active) and 3.86 µM (active); in [3] it was 2.66 µM (active) and 6.11 µM (active); in assay [4], 23.9 µM (active) and 15.5 µM (active).
For the compound `CCC(C)(C)O`, the Potency entry in assay [9], in assay [2], in assay [3], in assay [4] and in assay [7] was “inactive” throughout.
As for `CCOP(=O)(SC(C)CC)N1CCSC1=O` (stereo not given), the Potency result in assay [9], in assay [2], in [3], in [4] and in [7] was “inactive” throughout.
Turning to `C[C@]12C=CC3=C4CCC(=O)C=C4CC[C@H]3[C@@H]1CC[C@@H]2O`, the Potency in assay [1] is 24.4 µM (active); in [2], 68.1 µM (active); in assay [3], 60.7 µM (active); in assay [10], 0.0027 µM (active). In addition, the Potency result in assay [4], in assay [7] and in assay [8] was “inactive” in each case. The activity change in assay [6] is 189% (active).
Take `Nc1ccc2c(c1)Cc1ccccc1-2`: the Potency entry in [1] and in [4] was “inactive” each time.
Take `COc1ccc2c(c1OC)C(=O)O[C@H]2[C@@H]1c2cc3c(cc2CCN1C)OCO3`: the Potency entry in assay [1], in assay [2], in [3], in assay [4], in [5] and in assay [10] was “inactive” each time. Besides, the Potency result in assay [6], in assay [7] and in [8] was “inactive” in each case.
As to `CC(C)(C)N(NC(=O)c1ccc(Cl)cc1)C(=O)c1ccccc1`, the Potency result in assay [1], in [4], in [10], in [6], in assay [7] and in assay [8] was “inactive” in each case. Further, the Potency in [3] is 43 µM (active).
With `Nc1cc(Cl)cc(C(=O)O)c1Cl`, the Potency result in [9], in [2], in [3], in [4] and in [7] was “inactive” throughout.
Regarding `COc1ccc(C(O)(c2cncnc2)C2CC2)cc1` (stereo not given), the Potency entry in [9], in [2], in assay [3], in assay [4] and in assay [7] was “inactive” in each case.
On to `CCCC[N+]1(C)[C@@H]2CC(OC(=O)[C@H](CO)c3ccccc3)C[C@H]1[C@@H]1O[C@@H]12` (stereo not given in full), for which the Potency entry in assay [1], in assay [2], in assay [3] and in assay [7] was “inactive” in each case.
Turning to `CC(Oc1cc(Cl)c(Cl)cc1Cl)C(=O)O` (stereo not given), the Potency entry in [9], in assay [2], in [3], in [4] and in [7] was “inactive” each time.
